The nature of assay [1]: NCI Yeast Anticancer Drug Screen. Data for the rad50 strain (AID 155).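 Also: 0% = growth of vehicle-only cultures of the same strain.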 The note with it: S. cerevisiae rad50 strain growth inhibition, hits give high values. In short, it runs like this:
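A DNA repair-deficient yeast mutant serves as the test organism; compound-induced growth inhibition is calculated against vehicle-treated cells.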

A short description of assay [2]: NCI Yeast Anticancer Drug Screen. Data for the mec2-1 strain (AID 157). The note with it: S. cerevisiae mec2-1 strain, hits give high values. In short, it runs like this: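 Each compound was tested on mec2-1 yeast, a strain altered in DNA damage repair or cell cycle control. Growth inhibition is reported relative to vehicle.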
Assay [3] is described as follows: NCI Yeast Anticancer Drug Screen. Data for the sgs1 mgt1 strain (AID 161).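 Also: 0% = growth of cultures given vehicle only.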 The following applies: S. cerevisiae sgs1 mgt1 strain, hits give high values. In short, it runs like this: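 Inhibition of yeast growth, normalised to vehicle-treated controls, is reported for a strain bearing genetic alterations in DNA damage repair.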
The nature of assay [4]: NCI Yeast Anticancer Drug Screen. Data for the cln2 rad14 strain (AID 165).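 Also: 0% = growth equal to vehicle treated cultures.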 The following applies: S. cerevisiae cln2 rad14 strain, hits give high values. The gist of the method:
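Test compounds were added to cln2 rad14 yeast cultures; inhibition of growth was then determined by comparison with vehicle treatment.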

A short description of assay [5]: NCI Yeast Anticancer Drug Screen. Data for the bub3 strain (AID 167). The note with it: S. cerevisiae bub3 mutant strain, hits give high values. In short, it runs like this: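 Inhibition values come from growth of compound-treated mutant yeast normalised to vehicle-treated controls.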
Assay [6] in a line: NCI Yeast Anticancer Drug Screen. Data for the mlh1 rad18 strain (AID 175). The following applies: S. cerevisiae mlh1 rad18 strain growth inhibition, hits give high values. In short, it runs like this: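 Inhibition values reflect reduced growth of mutant yeast versus vehicle-treated controls following compound exposure; the mutations affect DNA damage repair.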
Where [7] appears, read: at 5.0 µM (retest, dose inferred, filed as 0.5).
[8] abbreviates: at 50.0 µM (retest, dose inferred, filed as 5.0).

The panel holds about 79,000 compounds, 15% with a hit somewhere; the sample as a whole holds those more often. Values without a mark were called inactive. Active and inactive are the calls of the source. Rule as the data show it: active = growth inhibition above about 70%; inactive = the rest.

In the case of `COc1cc(NS(=O)(=O)c2ccc(NC(C)c3ccc4cccnc4c3O)cc2)nc(OC)n1` (configuration not stated), the growth inhibition was 3% in assay [1] (setting [7]); 81% (active) in assay [1] (setting [8]); 95.1% (active) in assay [1] (at 50.0 µM); 2% in assay [2] (setting [7]); 40% in assay [2] (setting [8]); 97.2% (active) in assay [2] (at 50.0 µM). Besides, the growth inhibition was 1% in assay [3] (setting [7]); 87% (active) in assay [3] (setting [8]); 69.4% in assay [3] (at 50.0 µM); -3% in assay [4] (setting [7]); 78% (active) in assay [4] (setting [8]); 66% in assay [4] (at 50.0 µM). The growth inhibition is -2% in assay [5] (setting [7]); 88% (active) in assay [5] (setting [8]); 96.8% (active) in assay [5] (at 50.0 µM); 5% in assay [6] (setting [7]); 82% (active) in assay [6] (setting [8]); 97.3% (active) in assay [6] (at 50.0 µM).
On to `Clc1ccc(-c2csc(NCC3CCCO3)n2)cc1` (configuration not stated), for which the growth inhibition in assay [1] (setting [7]) was 46%; in assay [1] (setting [8]), 60%; in assay [1] (at 50.0 µM), 66.4%; in assay [2] (setting [7]), 27%; in assay [2] (setting [8]), 57%; in assay [2] (at 50.0 µM), 39%. Further, the growth inhibition was 34% in assay [3] (setting [7]); 83% (active) in assay [3] (setting [8]); 77.2% (active) in assay [3] (at 50.0 µM); 27% in assay [4] (setting [7]); 53% in assay [4] (setting [8]); 63.2% in assay [4] (at 50.0 µM). For the same compound, the growth inhibition in assay [5] (setting [7]) was 39%; in assay [5] (setting [8]), 82% (active); in assay [5] (at 50.0 µM), 73.9% (active); in assay [6] (setting [7]) it was 44%; in assay [6] (setting [8]), 70% (active); in assay [6] (at 50.0 µM), 62.4%.
`N#CC12CCCC(=O)N1c1ccccc1S2` (configuration not stated): the growth inhibition is 10% in assay [1] (setting [7]); 5% in assay [1] (setting [8]); 12.9% in assay [1] (at 50.0 µM); -7% in assay [2] (setting [7]); 10% in assay [2] (setting [8]); 7.85% in assay [2] (at 50.0 µM). The growth inhibition in assay [3] (setting [7]) is 1%; in assay [3] (setting [8]) it was 1%; in assay [3] (at 50.0 µM) it was -2.3%; in assay [4] (setting [7]), -12%; in assay [4] (setting [8]) it was -3%; in assay [4] (at 50.0 µM), 43.5%. Further, the growth inhibition is 3% in assay [5] (setting [7]); 1% in assay [5] (setting [8]); -6.8% in assay [5] (at 50.0 µM); 14% in assay [6] (setting [7]); -2% in assay [6] (setting [8]); -10.2% in assay [6] (at 50.0 µM).
As for `CC(C)C(=O)/C=C/c1c(Cl)cccc1Cl`, the growth inhibition was 22% in assay [1] (setting [7]); 26% in assay [1] (setting [8]); 26.6% in assay [1] (at 50.0 µM); 14% in assay [2] (setting [7]); 22% in assay [2] (setting [8]); 41.9% in assay [2] (at 50.0 µM). For the same compound, the growth inhibition was 11% in assay [3] (setting [7]); 20% in assay [3] (setting [8]); 48.4% in assay [3] (at 50.0 µM); 16% in assay [4] (setting [7]); 28% in assay [4] (setting [8]); 46% in assay [4] (at 50.0 µM). Besides, the growth inhibition in assay [5] (setting [7]) was 22%; in assay [5] (setting [8]), 18%; in assay [5] (at 50.0 µM), 54.9%; in assay [6] (setting [7]), 19%; in assay [6] (setting [8]), 21%; in assay [6] (at 50.0 µM), 43.6%.
In the case of `c1ccc([P+](c2ccccc2)(c2ccccc2)C2c3ccccc3-c3ccccc32)cc1`, the growth inhibition was 68% in assay [1] (setting [7]); 98% (active) in assay [1] (setting [8]); 91.2% (active) in assay [1] (at 50.0 µM); 55% in assay [2] (setting [7]); 98% (active) in assay [2] (setting [8]); 92.8% (active) in assay [2] (at 50.0 µM). The growth inhibition in assay [3] (setting [7]) was 86% (active); in assay [3] (setting [8]) it was 99% (active); in assay [3] (at 50.0 µM), 89.5% (active); in assay [4] (setting [7]), 31%; in assay [4] (setting [8]), 97% (active); in assay [4] (at 50.0 µM), 88.5% (active). For the same compound, the growth inhibition was 57% in assay [5] (setting [7]); 99% (active) in assay [5] (setting [8]); 86.5% (active) in assay [5] (at 50.0 µM); 69% in assay [6] (setting [7]); 98% (active) in assay [6] (setting [8]); 86.2% (active) in assay [6] (at 50.0 µM).
For `COc1ccc2c(c1)CC[C@@H]1C2CC[C@]2(C)OC(=O)CCC12` (some centres not stated), the growth inhibition in assay [1] (setting [7]) is -23%; in assay [1] (setting [8]), 98% (active); in assay [1] (at 50.0 µM), 73.1% (active); in assay [2] (setting [7]), -5%; in assay [2] (setting [8]), 89% (active); in assay [2] (at 50.0 µM), 66.8%. For the same compound, the growth inhibition in assay [3] (setting [7]) was -15%; in assay [3] (setting [8]), 93% (active); in assay [3] (at 50.0 µM) it was 77.1% (active); in assay [4] (setting [7]) it was -4%; in assay [4] (setting [8]) it was 92% (active); in assay [4] (at 50.0 µM) it was 67.3%. In addition, the growth inhibition in assay [5] (setting [7]) was -31%; in assay [5] (setting [8]), 97% (active); in assay [5] (at 50.0 µM), 72.7% (active); in assay [6] (setting [7]), 12%; in assay [6] (setting [8]), 97% (active); in assay [6] (at 50.0 µM), 71.7% (active).
On to `CCN(CC)CCOc1ccc(C=C2c3ccccc3-c3ccccc32)cc1`, for which the growth inhibition in assay [1] (setting [7]) was 98% (active); in assay [1] (setting [8]) it was 99% (active); in assay [1] (at 50.0 µM), 99.2% (active); in assay [2] (setting [7]), 99% (active); in assay [2] (setting [8]) it was 99% (active); in assay [2] (at 50.0 µM), 99.2% (active). The growth inhibition in assay [3] (setting [7]) is 99% (active); in assay [3] (setting [8]), 99% (active); in assay [3] (at 50.0 µM), 99.3% (active); in assay [4] (setting [7]), 99% (active); in assay [4] (setting [8]), 99% (active); in assay [4] (at 50.0 µM), 99.1% (active). In addition, the growth inhibition in assay [5] (setting [7]) was 99% (active); in assay [5] (setting [8]) it was 99% (active); in assay [5] (at 50.0 µM), 99.2% (active); in assay [6] (setting [7]) it was 98% (active); in assay [6] (setting [8]), 99% (active); in assay [6] (at 50.0 µM) it was 98.9% (active).
`[N-]=[N+]=CC(=O)c1ccc(C(=O)C=[N+]=[N-])cc1`: the growth inhibition in assay [1] (setting [7]) is 8%; in assay [1] (setting [8]), 95% (active); in assay [1] (at 50.0 µM), 99.2% (active); in assay [2] (setting [7]), 12%; in assay [2] (setting [8]), 99% (active); in assay [2] (at 50.0 µM), 99.5% (active). For the same compound, the growth inhibition is 10% in assay [3] (setting [7]); 95% (active) in assay [3] (setting [8]); 99.4% (active) in assay [3] (at 50.0 µM); 8% in assay [4] (setting [7]); 98% (active) in assay [4] (setting [8]); 98.7% (active) in assay [4] (at 50.0 µM). Moreover, the growth inhibition in assay [5] (setting [7]) is 5%; in assay [5] (setting [8]), 98% (active); in assay [5] (at 50.0 µM), 99.5% (active); in assay [6] (setting [7]), 11%; in assay [6] (setting [8]), 95% (active); in assay [6] (at 50.0 µM) it was 99.2% (active).
Turning to `CCCCN(C)N=Nc1c(C(N)=O)n[nH]c1C(C)C`, the growth inhibition in assay [1] (setting [7]) was 14%; in assay [1] (setting [8]) it was 84% (active); in assay [1] (at 50.0 µM), 79.7% (active); in assay [2] (setting [7]), -8%; in assay [2] (setting [8]), 21%; in assay [2] (at 50.0 µM), 24.4%. Moreover, the growth inhibition in assay [3] (setting [7]) was -4%; in assay [3] (setting [8]) it was 52%; in assay [3] (at 50.0 µM), 29.4%; in assay [4] (setting [7]) it was -3%; in assay [4] (setting [8]), -5%; in assay [4] (at 50.0 µM) it was 1.15%. The growth inhibition was -4% in assay [5] (setting [7]); -10% in assay [5] (setting [8]); -24.2% in assay [5] (at 50.0 µM); 29% in assay [6] (setting [7]); 80% (active) in assay [6] (setting [8]); 57.6% in assay [6] (at 50.0 µM).

For the origin of these results see PubChem BioAssay (NCI).
